Assay [1] deals with rat Peripheral-type Benzodiazepine Receptor (PBR), Tspo (gene 24230) (UniProt P16257). The experiment in a line: NVS_MP_rPBR: NovaScreen (NVS) Membrane Protein Assay for rat Peripheral-type Benzodiazepine Receptor (PBR) (AID 2283335). Put shortly:
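Radioligand displacement, rat kidney membrane prep, 1 h exposure, filter-based scintillation read; DMSO baseline, loss-of-signal scored. Primary screen at 25 uM in duplicate, actives followed up in concentration series.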

Assay [2] has as its target chimpanzee Androgen Receptor (AR), AR (gene 747460) (UniProt O97775). The experiment in a line: NVS_NR_cAR: NovaScreen (NVS) Nuclear Receptor Binding Assay for chimpanzee Androgen Receptor (AR) (AID 2283346). A digest of the protocol:
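Cell-free radioligand displacement using receptor protein extracted from Sf9/Sf21 cells; bound radioligand measured by scintillation counting 72 hours after chemical dosing. Loss of signal versus DMSO baseline indicates binding; primary screen single-concentration in duplicate at 25 uM, actives followed in concentration series.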

Assay [3] has as its target Estrogen receptor (Homo sapiens) (UniProt P03372). Briefly: NVS_NR_hER: NovaScreen (NVS) Nuclear Receptor Binding Assay for human Estrogen Receptor (ER) (AID 2283348). A digest of the protocol:
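Cell-free radioligand binding with protein extracted from MCF7 cells; scintillation counting 18 hours after dosing. Loss of signal versus DMSO baseline read as displacement; primary single-concentration screen at 25 uM in duplicate, actives retested in concentration series.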

Assay [4] has the same target. The experiment in a line: OT_ER_ERaERa_1440: Odyssey Thera (OT) 24-hour HEK293T Protein-Complementation Assay for Estrogen Receptor-alpha/-alpha Homodimer (AID 2283349).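 Further: hits raise fluorescence above DMSO for agonists and antagonists alike.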 A digest of the protocol:
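Readout is the rise in mean fluorescence from reporter fragment complementation when ERα LBD (aa 310-547) units dimerize in HEK293T cells. Measured 24 h after dosing and analysed as increase over DMSO control.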

Assay [5] shares this target. Briefly: OT_ER_ERaERa_0480: Odyssey Thera (OT) 8-hour HEK293T Protein-Complementation Assay for Estrogen Receptor-alpha/-alpha Homodimer (AID 2283351).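 Further: rise in fluorescence from reassembled reporter fragments on ERα LBD homodimer in nucleus or whole cell.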 A digest of the protocol:
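HEK293T cells stably expressing the human ERα ligand-binding domain (aa 310-547) as a homodimer PCA were dosed with compound for 8 h. Gain of fluorescence intensity versus DMSO vehicle was read by laser scanning cytometry.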

For assay [6], the target named is Androgen Receptor/SRC-1 Co-activator, AR (gene 367) (UniProt P10275). Briefly: OT_AR_ARSRC1_0960: Odyssey Thera (OT) 16-hour HEK293T Protein-Complementation Assay for Androgen Receptor/SRC-1 Co-activator (AID 2283353).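 Further: actives raise the signal above DMSO so potency reflects increased AR and SRC-1 complex.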 A digest of the protocol:
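HEK293T cells stably expressing AR and SRC-1 fused to split Venus YFP fragments via (Gly4Ser)2 linkers were dosed for 16 h. Nuclear/cytoplasmic fluorescence ratio at 488 nm, ≥400 cells per image, fitted for gain of signal versus DMSO.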

Assay [7] shares this target. Briefly: OT_AR_ARSRC1_0480: Odyssey Thera (OT) 8-hour HEK293T Protein-Complementation Assay for Androgen Receptor/SRC-1 Co-activator (AID 2283354).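 Further: hits raise the complementation signal above DMSO so AC50 marks enhancers.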 Put shortly:
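HEK293T cells stably expressing AR and SRC-1 fused to split Venus YFP fragments via (Gly4Ser)2 linkers were read 8 h after compound dosing. Complementation was imaged at 488 and 635nm, and nuclear/cytoplasmic fluorescence ratio (488nm) was taken over ≥400 cells; gain-of-signal versus DMSO.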

For assay [8], the target named is Glutamate receptor ionotropic, kainate 1 (Rattus norvegicus) (UniProt P22756). The experiment in a line: NVS_IC_rKAR: NovaScreen (NVS) Ion Channel Assay for rat Kainic Acid Receptors (KAR) (AID 2283334; active means hit-call score of the fitted dose curve at least 0.9, where 1 is the maximum; inactive means score below 0.9). A digest of the protocol:
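Radioligand displacement binding using rat forebrain membranes, 1 h incubation, filter-based scintillation counting. Screened in duplicate at 25 uM, with actives retested in concentration-response up to 50 uM; fitted against DMSO.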

The target of assay [9] is bovine Gamma-Aminobutyric Acid Type A Receptor Agonist (GABAR Agonist), GABRA1 (gene 780973) (UniProt P08219). Briefly: NVS_LGIC_bGABAR_Agonist: NovaScreen (NVS) Ligand-Gated Ion Channel Assay for bovine Gamma-Aminobutyric Acid Type A Receptor Agonist (GABAR Agonist) (AID 2283338). A digest of the protocol: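 Radioligand binding to bovine cerebellar membranes in agonist format, read by filter-based scintillation counting after 1 h. Primary screen in duplicate at 25 uM, with actives followed in concentration series. Gain of signal versus DMSO.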
bovine Gamma-Aminobutyric Acid Type A Receptor Agonist (GABAR Agonist), GABRA1 (gene 780973), sequence (P08219 whole entry, looked up): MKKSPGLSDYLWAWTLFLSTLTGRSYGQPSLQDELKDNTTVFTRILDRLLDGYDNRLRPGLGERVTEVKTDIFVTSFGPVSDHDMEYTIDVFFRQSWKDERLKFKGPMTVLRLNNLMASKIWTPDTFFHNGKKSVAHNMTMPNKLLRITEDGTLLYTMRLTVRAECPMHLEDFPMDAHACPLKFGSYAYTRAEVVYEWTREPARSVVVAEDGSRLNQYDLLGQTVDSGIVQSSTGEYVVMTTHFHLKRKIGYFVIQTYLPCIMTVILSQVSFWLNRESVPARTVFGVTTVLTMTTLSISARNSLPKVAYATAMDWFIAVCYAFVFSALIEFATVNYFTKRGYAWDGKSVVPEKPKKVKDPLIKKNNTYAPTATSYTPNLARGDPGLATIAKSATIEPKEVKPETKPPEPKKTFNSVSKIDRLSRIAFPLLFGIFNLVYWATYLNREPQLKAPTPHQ

In assay [10] the target is Estrogen receptor (Homo sapiens) + Estrogen receptor beta (Homo sapiens) (UniProt P03372+Q92731). The experiment in a line: OT_ER_ERaERb_0480: Odyssey Thera (OT) 8-hour HEK293T Protein-Complementation Assay for Estrogen Receptor-alpha/-beta Heterodimer (AID 2283352). A digest of the protocol:
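Compound added to HEK293T cells carrying split-reporter-tagged ER-alpha and ER-beta LBDs, incubated 8 hours, then imaged by laser scanning cytometer. Signal rise in nucleus, or nucleus and cytoplasm, over vehicle was fitted in the positive direction.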

In assay [11] the target is rat Glycine Receptor, Strychnine-sensitive (GlyRStrySens), Glra1 (gene 25674) (UniProt P07727). The experiment in a line: NVS_LGIC_rGlyRStrySens: NovaScreen (NVS) Ligand-Gated Ion Channel Assay for rat Glycine Receptor, Strychnine-sensitive (GlyRStrySens) (AID 2283341). A digest of the protocol: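 Radioligand displacement on rat spinal cord membranes, 1 hr, filter scintillation read-out. Single-concentration duplicate screen at 25 uM; chemicals meeting threshold (e.g., 30% inhibition) rerun in concentration-response up to 50 uM. Loss of binding fitted versus DMSO.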
rat Glycine Receptor, Strychnine-sensitive (GlyRStrySens), Glra1 (gene 25674), sequence (P07727 whole entry, looked up): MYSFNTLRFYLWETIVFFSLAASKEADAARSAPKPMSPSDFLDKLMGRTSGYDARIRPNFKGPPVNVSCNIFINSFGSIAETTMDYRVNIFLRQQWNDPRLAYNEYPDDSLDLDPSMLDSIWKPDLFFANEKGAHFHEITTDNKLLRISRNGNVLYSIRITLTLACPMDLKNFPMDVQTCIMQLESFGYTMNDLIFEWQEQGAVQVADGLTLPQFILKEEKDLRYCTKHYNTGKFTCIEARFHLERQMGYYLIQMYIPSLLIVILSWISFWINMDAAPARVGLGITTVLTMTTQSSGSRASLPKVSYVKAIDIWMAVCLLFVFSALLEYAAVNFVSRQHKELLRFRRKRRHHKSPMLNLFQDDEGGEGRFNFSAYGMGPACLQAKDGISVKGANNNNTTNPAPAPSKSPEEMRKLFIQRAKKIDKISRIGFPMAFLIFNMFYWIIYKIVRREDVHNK

Assay [12] relates to guinea pig Histamine Receptor (H2), gene 100729734. The experiment in a line: NVS_GPCR_gH2: NovaScreen (NVS) G Protein-Coupled Receptor Assay for guinea pig Histamine Receptor (H2) (AID 2283342). Put shortly: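 Radioligand displacement on guinea pig striatal membranes, 1 h after dosing, filter-based scintillation counting; loss of signal versus DMSO. Single-point screen at 25 uM in duplicate, then concentration-response up to 50 uM.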

Assay [13] addresses rat Glutamate, MK-801 Agonist Site (GluNMDA_MK801), Grin1 (gene 24408) (UniProt P35439). Briefly: NVS_LGIC_rGluNMDA_MK801_Agonist: NovaScreen (NVS) Ligand-Gated Ion Channel Assay for rat Glutamate, MK-801 Agonist Site (GluNMDA_MK801) (AID 2283340). Put shortly: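 Radioligand binding at MK-801 site in rat forebrain membranes, 1.5 h incubation, filter-based scintillation counting. Initially 25 uM in duplicate; actives then run in concentration-response up to 50 uM, fitted for gain of signal versus DMSO.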

The next assay relates to NCBI gene 100848466. The experiment in a line: NVS_NR_bPR: NovaScreen (NVS) Nuclear Receptor Binding Assay for bovine Progextron Receptor (PR) (AID 2283343).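 Further: actives lower bound radioligand signal below DMSO meaning displacement of the label.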 Put shortly: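 Bovine uterine membrane preparation, cell-free; radioligand competitive displacement measured by scintillation counting 18 hours after dosing. Loss of signal versus DMSO baseline indicates binding; primary HTS single concentration 25 uM in duplicate, actives followed in concentration series.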

The target in assay [14] is human Constitutive Androstane Receptor (CAR), NR1I3 (gene 9970) (UniProt Q14994). Briefly: NVS_NR_hCAR_Antagonist: NovaScreen (NVS) Nuclear Receptor Binding Assay for human Constitutive Androstane Receptor Antagonism (CAR) (AID 2283344). Put shortly:
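Cell-free TR-FRET binding read 1 h after dosing, antagonist mode; loss of signal versus DMSO baseline. Primary screen in duplicate at a single 25 uM; actives retested in concentration series.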

The target of assay [15] is Bile acid receptor (Homo sapiens) (UniProt Q96RI1). The experiment in a line: NVS_NR_hFXR_Antagonist: NovaScreen (NVS) Nuclear Receptor Binding Assay for human Farnesoid X Receptor Antagonism (FXR) (AID 2283350). Put shortly:
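Cell-free TR-FRET ligand-binding read-out on human FXR (NR1H4) in antagonist mode, measured 1 h after dosing. Primary screen in duplicate at 25 uM, actives retested in concentration series; signal loss scored versus DMSO.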

Assay [16] addresses rat Mineralocorticoid Receptor (MR), Nr3c2 (gene 25672) (UniProt P22199). The experiment in a line: NVS_NR_rMR: NovaScreen (NVS) Nuclear Receptor Binding Assay for rat Mineralocorticoid Receptor (MR) (AID 2283355). A digest of the protocol: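 Cell-free radioligand binding to MR in adrenalectomized rat brain supernatant, scintillation counted 24 h after dosing. Loss of signal versus DMSO baseline marks displacement. Primary screen in duplicate at 25 uM; actives retested as concentration series.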

Several values for one entry are separate records, joined by “and”; a condition that tells them apart may be missing. Equal entries are not always repeated. Records with an inconclusive call do not appear. More than one record can exist for a structure, and the calls need not agree. Activity calls are given as the source filed them. How the source made its calls, unless noted: active means hit-call score of the fitted dose curve at least 0.9, where 1 is the maximum; inconclusive means response in the unintended direction; inactive means score below 0.9.

chimpanzee Androgen Receptor (AR), AR (gene 747460), sequence (O97775 whole entry, looked up): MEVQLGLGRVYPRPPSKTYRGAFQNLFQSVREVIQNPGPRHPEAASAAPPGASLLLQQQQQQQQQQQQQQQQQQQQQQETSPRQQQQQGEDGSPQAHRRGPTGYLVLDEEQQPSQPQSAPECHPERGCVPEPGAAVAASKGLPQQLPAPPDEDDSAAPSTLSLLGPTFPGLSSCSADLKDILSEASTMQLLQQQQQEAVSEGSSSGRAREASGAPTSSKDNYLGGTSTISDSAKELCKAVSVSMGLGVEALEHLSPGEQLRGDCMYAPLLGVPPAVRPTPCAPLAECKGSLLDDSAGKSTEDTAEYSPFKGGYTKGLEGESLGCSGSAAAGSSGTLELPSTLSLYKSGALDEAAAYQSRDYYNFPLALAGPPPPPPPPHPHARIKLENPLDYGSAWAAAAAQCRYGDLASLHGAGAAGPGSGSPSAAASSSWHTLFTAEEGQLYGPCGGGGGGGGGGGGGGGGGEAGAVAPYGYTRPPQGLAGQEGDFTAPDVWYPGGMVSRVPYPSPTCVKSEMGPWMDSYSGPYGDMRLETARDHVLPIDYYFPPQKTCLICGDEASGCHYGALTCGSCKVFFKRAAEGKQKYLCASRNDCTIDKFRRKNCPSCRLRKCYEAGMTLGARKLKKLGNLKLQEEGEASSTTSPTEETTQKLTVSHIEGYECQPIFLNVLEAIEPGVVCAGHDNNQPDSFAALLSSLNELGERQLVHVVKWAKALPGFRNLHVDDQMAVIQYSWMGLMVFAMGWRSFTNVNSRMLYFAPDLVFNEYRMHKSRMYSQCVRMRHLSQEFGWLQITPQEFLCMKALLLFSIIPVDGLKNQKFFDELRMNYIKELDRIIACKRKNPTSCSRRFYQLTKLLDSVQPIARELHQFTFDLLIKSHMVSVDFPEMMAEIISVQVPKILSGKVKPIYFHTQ
rat Peripheral-type Benzodiazepine Receptor (PBR), Tspo (gene 24230), sequence (P16257 whole entry, looked up): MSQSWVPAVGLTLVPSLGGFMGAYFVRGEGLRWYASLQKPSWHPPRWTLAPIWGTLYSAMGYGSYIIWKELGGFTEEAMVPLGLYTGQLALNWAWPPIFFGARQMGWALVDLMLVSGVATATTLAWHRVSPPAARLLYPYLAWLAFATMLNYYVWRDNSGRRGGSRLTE
Estrogen receptor (Homo sapiens), sequence (P03372 whole entry, looked up): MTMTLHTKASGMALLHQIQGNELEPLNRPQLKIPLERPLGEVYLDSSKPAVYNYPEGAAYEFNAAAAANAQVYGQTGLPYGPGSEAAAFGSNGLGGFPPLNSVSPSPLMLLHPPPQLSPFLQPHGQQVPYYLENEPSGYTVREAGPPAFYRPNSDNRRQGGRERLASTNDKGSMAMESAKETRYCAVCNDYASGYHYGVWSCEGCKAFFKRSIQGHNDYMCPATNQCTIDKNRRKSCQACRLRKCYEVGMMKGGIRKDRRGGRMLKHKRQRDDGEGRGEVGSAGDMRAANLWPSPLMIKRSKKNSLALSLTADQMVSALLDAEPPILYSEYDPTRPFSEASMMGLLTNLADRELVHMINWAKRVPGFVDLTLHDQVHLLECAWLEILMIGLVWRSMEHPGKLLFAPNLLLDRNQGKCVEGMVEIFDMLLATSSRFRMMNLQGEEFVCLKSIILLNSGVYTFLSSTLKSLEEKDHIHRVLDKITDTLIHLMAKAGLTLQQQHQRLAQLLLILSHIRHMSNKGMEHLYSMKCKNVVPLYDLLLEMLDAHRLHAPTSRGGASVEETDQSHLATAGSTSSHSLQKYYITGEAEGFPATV
Estrogen receptor (Homo sapiens) + Estrogen receptor beta (Homo sapiens), sequence (P03372 whole entry, looked up): as above
Estrogen receptor (Homo sapiens) + Estrogen receptor beta (Homo sapiens), sequence (Q92731 whole entry, looked up): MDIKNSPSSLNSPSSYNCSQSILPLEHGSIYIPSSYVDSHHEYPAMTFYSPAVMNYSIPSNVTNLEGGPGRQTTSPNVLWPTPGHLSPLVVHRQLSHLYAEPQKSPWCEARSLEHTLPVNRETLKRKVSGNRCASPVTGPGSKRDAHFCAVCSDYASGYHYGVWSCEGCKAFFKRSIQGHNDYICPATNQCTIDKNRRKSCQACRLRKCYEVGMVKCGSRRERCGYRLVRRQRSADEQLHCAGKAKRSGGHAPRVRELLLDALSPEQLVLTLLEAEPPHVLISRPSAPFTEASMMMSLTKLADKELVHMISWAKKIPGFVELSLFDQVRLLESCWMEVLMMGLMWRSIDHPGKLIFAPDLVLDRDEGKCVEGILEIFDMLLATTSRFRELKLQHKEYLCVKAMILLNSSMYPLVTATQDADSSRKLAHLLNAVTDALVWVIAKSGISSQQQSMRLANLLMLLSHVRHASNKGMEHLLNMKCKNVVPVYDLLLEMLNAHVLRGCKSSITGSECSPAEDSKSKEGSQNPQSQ
Androgen Receptor/SRC-1 Co-activator, AR (gene 367), sequence (P10275 whole entry, looked up, the tested form may be a part): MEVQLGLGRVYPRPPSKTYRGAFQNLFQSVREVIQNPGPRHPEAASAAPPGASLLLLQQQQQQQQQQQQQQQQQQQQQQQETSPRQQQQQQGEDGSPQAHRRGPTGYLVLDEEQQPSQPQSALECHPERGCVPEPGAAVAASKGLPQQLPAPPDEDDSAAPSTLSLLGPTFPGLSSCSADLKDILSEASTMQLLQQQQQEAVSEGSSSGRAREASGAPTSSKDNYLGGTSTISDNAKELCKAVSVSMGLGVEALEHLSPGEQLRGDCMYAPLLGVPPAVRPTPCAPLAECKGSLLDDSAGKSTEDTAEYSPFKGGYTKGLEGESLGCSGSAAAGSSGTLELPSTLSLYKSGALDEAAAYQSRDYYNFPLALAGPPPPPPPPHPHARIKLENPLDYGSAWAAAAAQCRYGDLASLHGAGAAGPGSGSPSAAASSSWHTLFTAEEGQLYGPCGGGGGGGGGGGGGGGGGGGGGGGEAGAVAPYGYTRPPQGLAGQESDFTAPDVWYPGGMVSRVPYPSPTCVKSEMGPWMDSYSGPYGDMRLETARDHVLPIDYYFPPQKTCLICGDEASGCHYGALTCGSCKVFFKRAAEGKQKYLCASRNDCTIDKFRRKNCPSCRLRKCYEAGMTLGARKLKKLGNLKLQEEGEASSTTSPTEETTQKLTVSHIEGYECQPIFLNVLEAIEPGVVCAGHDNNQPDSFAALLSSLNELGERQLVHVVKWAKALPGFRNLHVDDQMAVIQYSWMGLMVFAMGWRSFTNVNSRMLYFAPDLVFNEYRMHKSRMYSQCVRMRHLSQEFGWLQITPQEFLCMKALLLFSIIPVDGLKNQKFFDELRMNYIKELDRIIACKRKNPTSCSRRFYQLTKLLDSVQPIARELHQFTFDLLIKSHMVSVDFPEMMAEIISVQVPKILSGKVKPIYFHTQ
human Constitutive Androstane Receptor (CAR), NR1I3 (gene 9970), sequence (Q14994 whole entry, looked up): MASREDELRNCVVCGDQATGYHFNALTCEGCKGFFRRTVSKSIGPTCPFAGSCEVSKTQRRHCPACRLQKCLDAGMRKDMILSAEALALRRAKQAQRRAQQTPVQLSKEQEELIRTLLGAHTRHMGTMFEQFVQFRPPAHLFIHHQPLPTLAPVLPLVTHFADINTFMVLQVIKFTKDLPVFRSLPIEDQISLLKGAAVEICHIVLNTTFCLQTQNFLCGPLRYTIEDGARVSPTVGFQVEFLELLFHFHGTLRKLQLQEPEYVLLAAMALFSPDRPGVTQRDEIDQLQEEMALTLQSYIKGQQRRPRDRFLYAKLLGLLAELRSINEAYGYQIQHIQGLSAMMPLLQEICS

What is called AC50 is the concentration giving half of the maximal activity seen. As to `Cc1oc(-c2ccccc2)nc1CCOc1ccc(C[C@H](Nc2ccccc2C(=O)c2ccccc2)C(=O)O)cc1`, the AC50 in assay [1] was 4.35 µM (active); in assay [6], 45.4 µM (active). Also, the call in assay [2], in [3], in assay [4], in assay [5] and in assay [7] was inactive.
For the molecule `CC1=C(/C=C/C(C)=C/C=C/C(C)=C/C(=O)O)C(C)(C)CCC1`, the molecule was called inactive in [1], in assay [3], in assay [4] and in assay [5].
As for `OCCC(F)(F)C(F)(F)C(F)(F)C(F)(F)C(F)(F)C(F)(F)C(F)(F)C(F)(F)F`, the molecule was called inactive in assay [8], in [9], in [3], in assay [4], in assay [5] and in assay [10]. Besides, the molecule was called inactive in assay [6] and in assay [7].
As for `OC1CCCCC1`, in assay [3], the AC50 is 0.0267 µM (active). For the same molecule, the call in assay [3], in assay [4] and in assay [5] was inactive.
Turning to `NC(=O)N(O)[C@@H]1C=C[C@H](Oc2cccc(Oc3ccc(F)cc3)c2)C1`, the molecule was classed as inactive in assay [11], in assay [12], in assay [3], in assay [4], in [5] and in assay [10].
Consider `CCCCCCCCCCCCCC[N+](C)(C)C`, for which the call in assay [2] and in assay [5] was inactive. In addition, the half-maximal activity concentration (AC50) in assay [3] is 35 µM (active).
In the case of `CCCCCCCCCCCCCCCS(=O)(=O)Oc1ccccc1`, the result in [9], in [4], in assay [5] and in [10] was inactive.
As for `CCCCCCCCCCCCc1ccccc1S(=O)(=O)O`, the half-maximal activity concentration (AC50) in assay [1] was 6.37 µM (active); in the assay with NCBI gene 100848466, 17.1 µM (active); in assay [14], 10.9 µM (active); in assay [3], 40.6 µM (active); in [15] it was 12.2 µM (active). In addition, the call in assay [13], in assay [4], in assay [5], in assay [6], in [7] and in assay [16] was inactive.
`NC(=O)N1C(=O)C(C(=O)c2cc(Cl)cs2)c2cc(F)c(Cl)cc21` (centres undefined): the outcome in [8], in [3], in [4], in [5], in assay [6] and in assay [7] was inactive. For the same molecule, the AC50 in assay [1] is 25 µM (active).
On to `O=C1OC2(c3ccccc31)c1cc(Br)c(O)c(Br)c1Oc1c2cc(Br)c(O)c1Br`, for which the AC50 was 38.1 µM (active) in assay [2]; 16.8 µM (active) in assay [3]; 62.2 µM (active) in assay [4]; 88.3 µM (active) in assay [5]; 78.2 µM (active) in [10]. For the same molecule, the call in assay [3] was inactive.
With `CCC(C)(C)C1CCC(O)CC1` (centres undefined), the concentration at half-maximal activity (AC50) in assay [2] is 32.1 µM (active); in assay [3], 3.1 µM (active) and 2.51 µM (active); in [5] it was 59.3 µM (active). Also, the molecule was classed as inactive in assay [3], in [4] and in assay [5].
`OC1CCC(C2CCCCC2)CC1` (centres undefined): the half-maximal activity concentration (AC50) in assay [2] is 22.4 µM (active); in assay [5], 81.9 µM (active); in assay [10], 50 µM (active) and 34.5 µM (active) and 48.7 µM (active). Moreover, the call in [2], in [3], in assay [4], in [5] and in assay [10] was inactive.

The record behind these values is PubChem BioAssay (EPA / NIEHS).
